Screening results: PubChem BioAssay, National Center for Advancing Translational Sciences (NCATS)
Hits are enriched below; roughly 2.4% of the tested compounds scored in any of these assays.
D2 antagonist: antagonizes the human D2 dopamine receptor; 340,000 compounds, 2% hits; P14416; HEK293 TREx D2 cells, calcium flux, dopamine EC80; inhibition, % at 10 µM; in the data active means inhibition above about 30%; inactive means below that, where a call was filed; further: 0% is about no effect
Target sequence (P14416 whole entry, looked up): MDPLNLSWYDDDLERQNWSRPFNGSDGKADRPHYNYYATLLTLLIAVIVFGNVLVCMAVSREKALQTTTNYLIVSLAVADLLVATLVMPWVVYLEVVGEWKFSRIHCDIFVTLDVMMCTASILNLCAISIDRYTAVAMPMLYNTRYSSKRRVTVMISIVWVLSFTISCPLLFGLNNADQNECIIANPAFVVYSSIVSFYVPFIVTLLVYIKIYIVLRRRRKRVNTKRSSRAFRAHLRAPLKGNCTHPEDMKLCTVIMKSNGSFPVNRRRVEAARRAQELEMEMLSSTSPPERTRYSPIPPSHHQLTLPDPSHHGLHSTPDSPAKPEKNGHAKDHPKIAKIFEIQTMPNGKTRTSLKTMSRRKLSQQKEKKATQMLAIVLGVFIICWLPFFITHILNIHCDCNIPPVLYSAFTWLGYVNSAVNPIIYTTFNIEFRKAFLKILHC
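Calcium mobilization kinetics were recorded at 1 s intervals in tetracycline-induced HEK293 T-REx D2 cells, first for 180 s after compound addition and then 180 s after EC80 dopamine.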
D2 PAM-1: human D2 receptor positive allosteric modulation; AID 624464; 360,000 compounds, 0.23% hits; potentiation, % (test concentration not listed); DiscoveRx D2 beta-arrestin cells, luminescence, 90 min; 100% = 57 uM dopamine signal; in the data active means potentiation above about 50%; inconclusive means mostly about 30% to 49%
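PathHunter D2 cells, attached overnight at 37 deg C, received compound in DMSO plus dopamine at EC20 (50 nM final) for 90 min at 37 deg C. Beta-arrestin recruitment was read as luminescence after 1 h with detection reagent at ambient temperature.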
D2 ag-1: activates the human D2 dopamine receptor; activation, % at 2 µM; HEK293 T-REx D2 cells, calcium flux agonist mode; P14416; AID 485358; 340,000 compounds, 0.53% hits;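 active means activation over 3 SD above normal in the single-dose calcium agonist read, cut at about 30% in these data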; further: 0% is about no effect
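HEK293 Trex D2 cells, tetracycline-induced, o/n 30 C 5% CO2; no-wash Ca dye, RT 30–90 min; 10-cycle baseline, 23 nl cpd added, kinetic Ca read 180 s; agonist hits = positive Ca response.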
D2 ag-2: agonists of human D2 dopamine receptor (beta-arrestin). 360,000 compounds, 0.084% hits. activation, % (no concentration beside the values). AID 624465. DiscoveRx PathHunter D2 beta-arrestin, luminescence, 90 min; 100% = 57 uM dopamine signal; in the data active means activation above about 40%; inconclusive means between about 15% and that limit
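Agonist mode: compounds alone added to overnight-plated D2 PathHunter cells for 90 min at 37 C, with 57 uM final dopamine (EC100) defining full response. Beta-arrestin recruitment detected by chemiluminescent reagent, read after 1 h at ambient temperature.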
D2 PAM-2: positively modulates the human D2 dopamine receptor allosterically; P14416; HEK293 T-REx D2, calcium flux, EC20 dopamine potentiation; potentiation, % at 10 µM; 340,000 compounds, 0.34% hits; AID 485347;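 active means potentiation over 3 SD above the plate norm, cut at about 30% in these data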; further: 0% is about no effect
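Cells plated with tetracycline inducer and held overnight at 30 C; calcium dye loaded 30–90 min at room temperature; baseline taken, compound added and read 180 s; EC20 dopamine then added and read 180 s.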
* hit, by the source's call; ? = inconclusive; nt = not tested or not shown.

SMILES | D2 antagonist | D2 PAM-1 | D2 ag-1 | D2 ag-2 | D2 PAM-2
CCOc1cccc2sc(NC(=O)c3ccc(S(=O)(=O)N4CCCCC4C)cc3)nc12 (stereo not drawn) | nt | nt | -2 | nt | 16
CCCN(CCO)CCCc1ccccc1 | -3 | -22 | 0 | 0 | 6
COc1ccc(Br)cc1/C=N/NC(=O)CNC(=O)/C=C/c1ccccc1 | 76* | -41 | 0 | -2 | -26
COCc1cc(C)nc2sc3c(c12)NC(c1ccc(O)cc1)N(c1ccc(C)cc1)C3=O (stereo not drawn) | nt | nt | nt | nt | 4
CCn1c(=O)c(C(C)=O)nc2ccccc21 | 33* | -8 | 0 | -4 | -2
O=C(Cn1ncc2ccsc2c1=O)N1CCN(c2ccccc2F)CC1 | nt | nt | 1 | nt | 3
COC(=O)c1scc(-c2ccc(C)cc2)c1S(=O)(=O)Nc1cc(OC)c(OC)c(OC)c1 | nt | nt | -1 | nt | -6
Cc1cc(NC(=O)c2cc(-c3ccc(OC(C)C)cc3)nc3ccccc23)no1 | -21 | -2 | 2 | 0 | 30*
C=CCn1c(Sc2ccccc2)nc2c1c(=O)[nH]c(=O)n2C | -11 | -6 | 1 | -3 | 1
COC(=O)c1cc2occc2n1Cc1ccc(Cl)cc1 | 0 | -9 | -1 | -1 | -7
CCCCC(=O)NCc1ccc2c(c1)cc(C)n2C | 34* | -11 | 1 | -2 | -10
COc1ccccc1-c1cc(C(=O)Nc2c(C)nn(Cc3ccc(Cl)cc3)c2C)no1 | nt | nt | 1 | nt | -7
CCN(CC)C(=O)CN1C(=O)/C(=C/c2ccccc2)SC1=S | -9 | -10 | 0 | -3 | 2
COc1ccc(CC(=O)Nc2nncs2)cc1OC | -8 | 11 | 1 | 1 | -5
Cc1ccc(C)c(NC(=O)Cc2coc3cc(C)cc(C)c23)c1 | nt | nt | -1 | nt | -15
CCn1c(=O)c(C(=O)NNC(=O)c2ccccc2F)c(O)c2ccccc21 | 21 | -5 | 48* | 3 | -9
CCOc1ccccc1CNC(=O)CCCn1nc(C)c2sc3ccccc3c2c1=O | nt | nt | 0 | nt | 2
O=C(NCc1ccco1)C1CCCN1C(=O)Nc1cccc(Cl)c1 (stereo not drawn) | 56* | 4 | -2 | -3 | -10
CC1CCN(C(=O)CCc2ccc(Oc3cc([N+](=O)[O-])cc([N+](=O)[O-])c3)cc2)CC1 | nt | 84* | nt | ? | nt
Cc1ccc(S(=O)(=O)Nc2cccc3cccnc23)cc1 | -16 | -33 | -1 | -6 | -11
O=C(CN1CCOCC1)Nc1ncc(Cc2cccc3ccccc23)s1 | 42* | 7 | 0 | 3 | 3
COc1ccc(-c2cc(CNc3nc4cc(-c5ccccc5C)sc4c(=O)n3C)on2)cc1 | nt | -14 | nt | -4 | nt
Cc1cccc(N2CCN(CC(O)COc3ccc(Cl)cc3)CC2)c1 (stereo not drawn) | 58* | -54 | -1 | 0 | -19
O=c1[nH]c(NNC(=S)NC2CCCCC2)nc2c1C1(CCCC1)Cc1ccccc1-2 | 38* | -2 | -2 | -1 | 14
O=C(COC(=O)c1cccnc1)Nc1cccc2ccccc12 | 32* | -5 | 0 | -7 | 2
SMILES | D2 antagonist | D2 PAM-1 | D2 ag-1 | D2 ag-2 | D2 PAM-2
Cc1ccc(NC2=C(NCCO)C(=O)c3ccccc3C2=O)cc1 | -4 | 60* | 0 | 8 | 10
CCn1c(=O)cc(SCC(=O)NCCCN2CCN(c3ccc(F)cc3)CC2)c2ccccc21 | 66* | -15 | 27 | 5 | -26
COc1ccc(-n2c(SCC(=O)NCc3ccccc3)nc3n[nH]c(C)c3c2=N)cc1 | nt | nt | 2 | nt | -6
CCOC(=O)/C=c1\s/c(=C\c2ccc3c(c2)OCCO3)c(=O)n1CC(=O)NCC1CCCO1 (stereo not drawn) | 55* | -8 | 0 | -2 | -4
Cc1cc(Cl)ccc1OC(C)C(=O)NCCc1ccc2c(c1)OCCO2 (stereo not drawn) | 64* | -5 | 1 | -3 | -7
COc1ccc(/C=N/NC(=O)c2ccc(CN3c4cccc5cccc(c45)S3(=O)=O)cc2)cc1 | 3 | 5 | 1 | 0 | 38*
O=C(C1CCCN(S(=O)(=O)c2cccs2)C1)N1CCN(c2ccccc2F)CC1 (stereo not drawn) | nt | nt | -1 | nt | 3
COCCCN(C(=O)Cc1coc2cc(C)c(C)cc12)c1c(N)n(Cc2ccccc2)c(=O)[nH]c1=O | 48* | -2 | 0 | -1 | 5
O=C(Nc1nccs1)C1CC(=O)N(Cc2ccco2)C1 (stereo not drawn) | -17 | 9 | 1 | -4 | 46*
Cc1cccc(CNC(=O)CN2C(=O)C3CCCCN3c3ccc(C(=O)N4CCCC4)cc32)c1 (stereo not drawn) | nt | nt | 0 | nt | nt
COc1ccccc1/C=C/CN1CCN(Cc2ccc(C)o2)C(CCO)C1 (stereo not drawn) | 49* | -17 | 0 | -4 | -21
C=Cc1ccc(Cn2c(C(=O)O)c(CNCc3ccc(F)cc3)c3ccc(C)cc32)cc1 | nt | nt | 0 | nt | -7
CCC(=O)NNc1nc2c(F)cc(F)cc2s1 | 40* | 1 | 1 | 1 | 5
COc1cccc(C(=O)CN2CCN(S(=O)(=O)c3ccc(Cl)cc3)CC2)c1 | nt | nt | 3 | nt | 10
O=C(CCc1nnc(-c2ccc(-c3ccccc3)cc2)o1)N1CCCCC1 | 62* | -6 | 1 | 7 | 16
COc1ccc(NC(=S)NCCc2ccccc2)c(C)c1 | 1 | 3 | -1 | -2 | -3
O=C1CN(C(=O)Cc2ccc(F)cc2)C(c2ccccc2)c2cc(Cl)ccc2N1 (stereo not drawn) | nt | nt | 1 | nt | 10
Cc1cc(Cl)ccc1OCC(O)CN1C(C)CCCC1C (stereo not drawn) | 31* | nt | 0 | nt | 0
O=C(NC(NC(=S)Nc1cccc(Cl)c1)C(Cl)(Cl)Cl)OCc1ccccc1 (stereo not drawn) | 78* | -26 | 2 | 1 | 5
O=S(=O)(c1ccc(Br)cc1)c1nc(-c2cccs2)oc1SCc1ccc(F)cc1 | nt | nt | 2 | nt | -6
CCC1CCc2nc3sc(C(=O)Nc4cccc(C(F)(F)F)c4)c(N)c3cc2C1 (stereo not drawn) | nt | nt | nt | nt | 8
Cc1cc(C)nc(N/N=C/C2=C(N3CCOCC3)C(=C\c3ccc(Cl)cc3)/CC2)n1 | 6 | 2 | 2 | -8 | 6
O=C(Nc1ccccc1N1CCCC1)c1cc2ccccc2o1 | -6 | -28 | 0 | -5 | nt
O=C(CS(=O)(=O)Cc1ccccc1)Nc1ccc(Cl)cn1 | 52* | -8 | 1 | -2 | 0
COc1ccc(NC(=O)c2cc3c(=O)n(Cc4ccco4)ccc3nc2C)c(OC)c1 | nt | nt | 1 | nt | nt
C=C(C)C(=O)Nc1cccc(C2=NOC3(C2)C[C@H](C(N)=O)N(C(=O)COc2ccc(Cl)cc2)C3)c1 (stereo partly drawn) | 35* | -12 | 0 | 2 | -1
CCCC(CCC)c1nc2ccncc2[nH]1 | -5 | -1 | 0 | 3 | 36*
CCC(NS(=O)(=O)c1ccc(C)cc1)C(=O)N1CCC2(O)CCCCC2C1 (stereo not drawn) | 9 | -1 | 0 | 0 | 39*
Cc1cc(C)cc(C(=O)Nc2ccc3[nH]c(=O)[nH]c3c2)c1 | 30* | 0 | 0 | 4 | -2
